Counter-ions that a name gives are not always drawn. A number with no mark means an inactive call.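 Rule for the calls: for the amine columns active = adjusted P below 0.05 in both replicates with a change the same way and a mean fold change under 0.8 or over 1.25; inactive = the rest.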

For the test, the system named is Klebsiella aerogenes DSM 30053. Put plainly: fold change of Histamine concentration vs plate DMSO controls (fold change (ratio)); higher = more amine produced, active = hit call of the paper (significant change in both replicates, either direction). The following applies: incubation time: 27 h, anaerobic, 37 °C. In outline: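 In 80 µL wells, cultures of four gut bacterial strains in mGAM started at OD 0.1 before a 1:1 dilution and grew anaerobically at 37 °C for 27 h. Compounds were added to 20 µM final, except sweeteners at 50 µM final. After extraction of whole cultures with cold acetonitrile/methanol plus 0.1% formic acid and centrifugation, amines were measured by LC–triple-quadrupole MS in dynamic MRM mode against external calibration curves, with within-batch drift correction. Values give fold change over DMSO controls on the same plate, averaged across 2 biological replicates.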
Regarding `CC(=O)S[C@@H]1CC2=CC(=O)CC[C@]2(C)[C@H]2CC[C@@]3(C)[C@@H](CC[C@@]34CCC(=O)O4)[C@H]12` [Spironolactone] (20 µM), the “fold change of Histamine concentration” value is 1.
For `COC(=O)C1=C(C)NC(C)=C(C(=O)OCCN2CCN(C(c3ccccc3)c3ccccc3)CC2)C1c1cccc([N+](=O)[O-])c1` (centres undefined) [Manidipine Dihydrochloride] (20 µM) the value was 1; for `CC(=O)NS(=O)(=O)c1ccc(NC(=O)c2ccccc2C(=O)O)cc1` [Phthalylsulfacetamide] (20 µM), 1.04.
For `CN(C/C=C/C#CC(C)(C)C)Cc1cccc2ccccc12` [Terbinafine] (20 µM), the “fold change of Histamine concentration” value is 1.07.
The same measure for `Nc1nc2[nH]cnc2c(=S)[nH]1` [Tioguanine] (20 µM): 1.
The same measure for `CC(=O)OCC(=O)[C@@]12N=C(C)O[C@@H]1C[C@H]1[C@@H]3CCC4=CC(=O)C=C[C@]4(C)[C@H]3[C@@H](O)C[C@@]12C` [Deflazacort] (20 µM): 1; for `CCCCOCCOCCOCc1cc2c(cc1CCC)OCO2` [Piperonyl butoxide] (20 µM): 0.916; for `O=C(Cn1ccnc1[N+](=O)[O-])NCCO` [Etanidazole] (20 µM): 0.832.
As for `CCN(CC)CCNC(=O)c1cc(Cl)c(N)cc1OC` [Metoclopramide monohydrochloride] (20 µM), the “fold change of Histamine concentration” value is 1.03.
With `CCN(CC)CCNC(C(=O)OCCC(C)C)c1ccccc1` (centres undefined) [Camylofine chlorhydrate] (20 µM), the “fold change of Histamine concentration” value is 1.04.
For `Cc1cc(C)nc(NS(=O)(=O)c2ccc(N)cc2)n1` [Sulfamethazine sodium salt] (20 µM) the value was 1.06; for `C/C(O)=C(\C#N)C(=O)Nc1ccc(C(F)(F)F)cc1` [Teriflunomide] (20 µM), 1.01; for `NC[C@@H]1O[C@@H](O[C@H]2[C@H](O)[C@@H](O[C@H]3O[C@H](CO)[C@@H](O)[C@H](N)[C@H]3O)[C@H](N)C[C@@H]2N)[C@@H](O)[C@H](O)[C@H]1O` [Kanamycin A sulfate] (20 µM), 0.907.
For the compound `CN[C@@H]1[C@H](O)[C@H](NC)[C@H]2O[C@@]3(O)C(=O)C[C@@H](C)O[C@H]3O[C@@H]2[C@H]1O` [Spectinomycin dihydrochloride] (20 µM), the “fold change of Histamine concentration” value was 0.762.
For `CCOC(=O)c1ccc(C#Cc2ccc3c(c2)C(C)(C)CCS3)nc1` [Tazarotene] (20 µM) the value was 1.02; for `CCCOc1ccc2[nH]c(NC(=O)OC)nc2c1` [Oxibendazol] (20 µM), 1.04; for `CCN(CCCc1ccccc1)CCCc1ccccc1` [Alverine citrate salt] (20 µM), 0.972.
The same measure for `CO[C@@H]1[C@@H](OC(N)=O)[C@@H](O)[C@H](Oc2ccc3c(O)c(NC(=O)c4ccc(O)c(CC=C(C)C)c4)c(=O)oc3c2C)OC1(C)C` [Novobiocin sodium salt] (20 µM): 0.858.
The same measure for `CCOC(N)=O` [Urethane] (20 µM): 1.03.
Consider `CCN1CCN(C(=O)N[C@@H](C(=O)N[C@@H]2C(=O)N3[C@@H]2SC(C)(C)[C@@H]3C(=O)O)c2ccccc2)C(=O)C1=O` [Piperacillin sodium salt] (20 µM), for which the “fold change of Histamine concentration” value was 0.706.
Turning to `CC1CCc2cc(F)cc3c(=O)c(C(=O)O)cn1c23` (centres undefined) [Flumequine] (20 µM), the “fold change of Histamine concentration” value is 0.301 (active).
For `CO/N=C1\CN(c2nc3c(cc2F)c(=O)c(C(=O)O)cn3C2CC2)CC1CN` (centres undefined) [Gemifloxacin mesylate] (20 µM) the value was 0.0873 (active); for `C=CCOc1ccc(CC(=O)O)cc1Cl` [Alclofenac] (20 µM), 0.998; for `C[C@]12CC[C@H]3[C@@H](CCC4=CC(=O)CC[C@@]43C)[C@@H]1CC[C@@H]2C(=O)CO` [Deoxycorticosterone] (20 µM), 0.959.
Turning to `CCCC(CCC)C(=O)O[C@H]1C[C@H]2CC[C@@H](C1)[N+]2(C)C` [Anisotropine Methylbromide] (20 µM), the “fold change of Histamine concentration” value was 0.986.
For `Cc1cn(-c2cc(NC(=O)c3ccc(C)c(Nc4nccc(-c5cccnc5)n4)c3)cc(C(F)(F)F)c2)cn1` [Nilotinib] (20 µM) the value was 0.924; for `OCCN1CCN(CC/C=C2/c3ccccc3Sc3ccc(C(F)(F)F)cc32)CC1` [Flupentixol dihydrochloride cis-(Z)] (20 µM), 1.
Turning to `N#Cc1cc(NC(=O)C(=O)O)c(Cl)c(NC(=O)C(=O)O)c1` [Lodoxamide] (20 µM), the “fold change of Histamine concentration” value was 0.985.
Consider `O=P(O)(O)C(Cl)(Cl)P(=O)(O)O` [Clodronate disodium] (20 µM), for which the “fold change of Histamine concentration” value is 1.02.
With `CC(=O)N[C@@H](CCC(N)=O)C(=O)O` [Acetyl-L-glutamine] (20 µM), the “fold change of Histamine concentration” value is 1.03.
The same measure for `CC(=O)N(CC(O)CO)c1c(I)c(C(=O)NCC(O)CO)c(I)c(C(=O)NCC(O)CO)c1I` (centres undefined) [Iohexol] (20 µM): 0.958; for `Cc1cc2nc3c(=O)[nH]c(=O)nc-3n(C[C@H](O)[C@H](O)[C@H](O)CO)c2cc1C` [Riboflavine] (20 µM): 0.984; for `CC(=O)CC(c1ccc([N+](=O)[O-])cc1)c1c(O)c2ccccc2oc1=O` (centres undefined) [Acenocoumarol] (20 µM): 0.909.
The same measure for `O=C1CCc2ccc(OCCCCN3CCN(c4cccc(Cl)c4Cl)CC3)cc2N1` [Aripiprazole] (20 µM): 1.16; for `Nc1nc(/C(=C/CC(=O)O)C(=O)N[C@@H]2C(=O)N3C(C(=O)O)=CCS[C@H]23)cs1` [Ceftibuten] (20 µM): 0.885; for `C=C(CC)C(=O)c1ccc(OCC(=O)O)c(Cl)c1Cl` [Ethacrynic acid] (20 µM): 0.964.
As for `C[C@H](N[C@@H](CCc1ccccc1)C(=O)O)C(=O)N1CCC[C@H]1C(=O)O` [Enalaprilat dihydrate] (20 µM), the “fold change of Histamine concentration” value is 1.04.
For `O=C1c2ccccc2S(=O)(=O)N1CCCCN1CCN(c2ncccn2)CC1` [Ipsapirone] (20 µM) the value was 0.94; for `Cn1c(=O)c2c(ncn2CC2OCCO2)n(C)c1=O` [Doxofylline] (20 µM), 1.08.

(Values after the supplement of paper PMC12494721.)
